Hits are enriched below; roughly 17% of the tested compounds scored in any of these assays.
ClpP mod: qHTS Assay for Activators of ClpP; ATP-dependent Clp protease proteolytic subunit (Bacillus subtilis (strain 168)), P80244; purified B. subtilis ClpP, FRET peptide cleavage, 20 min; Potency, µM (doses to about 57.5 µM), inactives show at the highest dose activity change, negative = active; 340,000 compounds, 1.9% hits; AID 651965, 2013; active = well fitted falling curve with a large enough effect; inconclusive = small, poorly fitted or top-dose-only effect; inactive = no such curve, though single readings can be large or run the other way; note: the source files actives as falling curves though it sought activators and does not explain the sign; nearly all actives have a fitted effect of over 65% in size
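FRET quenching reversal measured ClpP activation: 10 microg/mL B. subtilis ClpP at pH 8 with the FRET-FV decapeptide, read at 430 nm after 320 nm excitation. The 20-min minus 0-min signal was scaled between DMSO/no-enzyme wells and ADEP (5.8 microM final).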
TDP1 cell noCPT: qHTS for Inhibitors of human tyrosyl-DNA phosphodiesterase 1 (TDP1): qHTS in cells in absence of CPT; DT40 Tdp1-/- hTDP1 cells, no CPT, ATP luminescence, 48 h; Potency, µM (titrated, usually from 46.2 µM), without a hit: at the highest dose activity change, negative = growth inhibition, most hits filed as inhibitors; 420,000 compounds, 15% hits; note: % is set by controls: 0 for no effect and ±100 for the full control effect; nearly all actives have a fitted effect of over 55% in size
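Camptothecin absent (DMSO only). Human TDP1-complemented DT40 knockout cells, 400 cells/well, 37 °C for minimum 48 hr; ATP measured via CellTiter-Glo, 30 min dark incubation, luminescence.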
DT40 TDP1 CPT: qHTS for Inhibitors of human tyrosyl-DNA phosphodiesterase 1 (TDP1): qHTS in cells in presence of CPT; chicken DT40 Tdp1-/-;hTDP1 cells + 20 nM CPT, ATP luminescence, 48 h; Potency, µM (top dose mostly 46.2 µM), inactives show at the top dose activity change, negative = growth inhibition, actives largely listed as inhibitors; 420,000 compounds, 12% hits; AID 686979, 2013; note: % is set by controls: 0 for no effect and ±100 for the full control effect; nearly all actives have a fitted effect of over 55% in size
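Chicken DT40 Tdp1-/- cells complemented with human TDP1, 400 cells/well, exposed to compounds plus 20 nM camptothecin for at least 48 h at 37 C; viability read as ATP content by CellTiter-Glo luminescence.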
TDP1 block: qHTS Assay for Inhibitors of Tyrosyl-DNA Phosphodiesterase (TDP1); Potency, µM (doses to about 130 µM), for inactives: top-dose activity change, negative = inhibition, actives largely listed as inhibitors; AID 485290, 2010; recombinant TDP1, AlphaScreen DNA substrate cleavage; 350,000 compounds, 0.28% hits; note: % is set by controls: 0 for no effect and ±100 for the full control effect; nearly all actives have a fitted effect of over 40% in size
Target sequence (Q9NUW8 whole entry, looked up): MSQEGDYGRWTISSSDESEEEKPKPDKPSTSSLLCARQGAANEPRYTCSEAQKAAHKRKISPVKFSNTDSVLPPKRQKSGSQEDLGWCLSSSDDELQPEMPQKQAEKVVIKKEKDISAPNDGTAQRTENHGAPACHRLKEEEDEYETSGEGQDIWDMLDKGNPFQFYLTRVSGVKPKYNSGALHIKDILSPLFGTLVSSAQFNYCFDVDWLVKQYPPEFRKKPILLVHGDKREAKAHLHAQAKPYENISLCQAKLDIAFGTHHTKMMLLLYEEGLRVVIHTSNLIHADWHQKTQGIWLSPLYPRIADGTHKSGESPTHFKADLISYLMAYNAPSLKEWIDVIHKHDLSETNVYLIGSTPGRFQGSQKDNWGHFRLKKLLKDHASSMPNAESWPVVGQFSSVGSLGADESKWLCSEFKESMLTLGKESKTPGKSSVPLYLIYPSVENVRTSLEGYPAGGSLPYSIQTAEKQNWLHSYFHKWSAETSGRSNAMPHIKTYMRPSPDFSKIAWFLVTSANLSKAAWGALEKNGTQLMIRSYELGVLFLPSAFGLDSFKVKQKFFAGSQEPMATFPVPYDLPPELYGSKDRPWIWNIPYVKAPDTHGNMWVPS
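Compounds were preincubated with Tdp1 (1 nM final) for 15 min at room temperature before substrate (15 nM final) started a 5 min reaction; beads (10 ug/ml final) were then added for 10 min before AlphaScreen detection.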
* marks the source's active call; other numbers are inactive results; ? = inconclusive; . = not tested or not shown; [ ] = remark or other dose. Unless noted, calls come from the whole dose curve; as a rule, active = well fitted curve in the direction sought with a large enough effect; inconclusive = small, poorly fitted or top-dose-only effect, or another doubt; inactive = no such curve, though single readings can be large; an effect the other way counts as inactive or inconclusive. Potency is the fitted concentration of half-maximal effect.

SMILES	ClpP mod	TDP1 cell noCPT	DT40 TDP1 CPT	TDP1 block
COc1cc2c(cc1OC)-c1cc(NC3CC3)nc(=O)n1CC2	-28.9%	?	5.9%	2.6%
Cc1ccc(S(=O)(=O)NCC(c2cccnc2)N2CCN(Cc3ccccc3)CC2)cc1 (centres undefined)	-1.2%	-27.4%	-25.4%	6.0%
CN1CCN(/C=N/c2sc3c(c2C#N)CCCCC3)CC1	1.7%	?	?	6.0%
C[C@H]1C(c2cccc(Cl)c2)=NN(c2ccccc2)[C@@H]1CO	.	.	.	39.8µM*
Cc1cc2nn(-c3ccc(F)cc3)nc2cc1NC(=O)c1cccc2c(Cl)cccc12	?	?	2.91µM*	-4.5%
CC(NC(=O)COC(=O)CCN1C(=O)C2CC=CCC2C1=O)c1ccc(Br)cc1 (centres undefined)	0.4%	9.9%	-13.2%	0.4%
CN(CC(=O)Nc1ccc(N2CCOCC2)cc1)CC(=O)Nc1ccc(Cl)cc1[N+](=O)[O-]	0.5%	25.9µM*	?	-1.1%
O=S(=O)(NCC1CCCO1)c1ccc(S(=O)(=O)N(Cc2ccc(F)cc2)C2CCCCC2)cc1 (centres undefined)	-2.0%	?	?	.
Cc1cccc(/C=N/NC(=O)c2cc(C)nc3ccccc23)n1	1.6%	?	?	3.5%
C/C(=N\NC(=O)C(c1ccccc1)c1ccccc1)c1ccccn1	1.2%	4.61µM*	4.61µM*	7.6%
Cc1ccc(Cn2c(CNS(=O)(=O)c3ccc(Cl)s3)nc3cccnc32)cc1	2.4%	?	?	2.2%
COc1ccccc1CCNC(C)CCc1ccc(O)cc1 (centres undefined)	-1.3%	-19.7%	?	5.5%
COc1ccccc1CNc1nc2ccccc2c2nc(-c3cccnc3)nn12	-5.3%	?	?	3.9%
CCN(CC)CCNC(=O)Cn1c(=O)c2cccn2c2ccc(F)cc21	0.2%	1.7%	8.3%	.
Cc1sc2ncnc(N3CCC(C(=O)NNC(=O)COc4ccc(Br)cc4)CC3)c2c1C	.	23.1µM*	?	1.8%
CC[C@@]1(C(=O)OC)N[C@H](CN(C)S(=O)(=O)c2ccc(-c3ccccc3)cc2)[C@@H]2C(=O)N(Cc3ccccc3)C(=O)[C@@H]21	1.9%	-27.4%	-14.9%	1.1%
CCCn1c(C)nc2c(NC3CCN(Cc4ccccc4)CC3)nc(C)nc21	.	.	.	3.9%
N#Cc1c(F)cccc1NCc1cccnc1	-2.6%	5.2%	5.2%	.
CCCS(=O)(=O)c1c(S(=O)(=O)CCC)c2c(C)cccn2c1C(=O)N/N=C/c1cc(O)cc(O)c1	-2.9%	14.6µM*	0.82µM*	.
O=C(NCCc1csc2nc(-c3ccc(F)cc3)nn12)c1ccco1	-2.5%	16.4µM*	?	2.7%
N#Cc1c(NCc2ccccc2)ccnc1NCc1cccnc1	-7.8%	8.2µM*	23.1µM*	2.8%
COc1cc2oc(=O)c(CC(=O)N3CCCCC3)c(C)c2cc1OC	4.4%	8.7%	-18.0%	0.0%
Cc1cc(NC(=O)CSc2nc(C3CC3)nc3sc(C)c(C)c23)no1	0.5%	8.2µM*	8.2µM*	-5.7%
COc1ccc(N2CCN(C(c3cccs3)C(C)NS(=O)(=O)c3ccccc3)CC2)cc1 (centres undefined)	-20.7%	13µM*	20.6µM*	6.3%
COc1ccc(NC(=O)c2cc3c(-c4ccc(OC)c(OC)c4)nn(C)c3s2)cc1OC	-9.1%	20.6µM*	18.4µM*	7.6%
SMILES	ClpP mod	TDP1 cell noCPT	DT40 TDP1 CPT	TDP1 block
Cc1c(Cl)cccc1NC(=O)Nc1nnc(N(C)Cc2ccccc2)s1	0.0%	-27.3%	?	2.9%
CCOC(=O)Cc1c(C)nc2c(-c3cccc(Br)c3)cnn2c1C	7.6%	20.6µM*	?	0.0%
CCCCCCCCN1C(=O)[C@H](CC(=O)NCCCOCCCC)C[C@@]2(C(=O)OC)CC(C)(C)CC=C12	1.1%	14.6µM*	?	.
S=C(NCCc1ccccc1)Nc1ccccn1	-3.0%	18.4µM*	6.51µM*	0.0%
Cc1nc(NC(=O)COC(=O)/C=C/c2ccco2)c(Cl)cc1Cl	-1.0%	28.2%	-6.4%	.
COc1cc2c(cc1OC)C(COc1ccccc1OC)N(C(=O)COc1ccc(Cl)cc1)CC2 (centres undefined)	-3.2%	23.1µM*	18.4µM*	5.2%
N#C/C(=C\c1ccccc1[N+](=O)[O-])C(=O)NC1CCCCC1	.	14.6µM*	?	5.9%
COc1ccccc1S(=O)(=O)Cc1ccc(C(=O)NCc2ccc(Cl)cc2)o1	-1.4%	18.4µM*	?	4.6%
CCn1cc(CN2CCC(Oc3ccc(C(=O)N4CCCCC4)cc3)CC2)cn1	2.0%	-10.0%	-8.5%	3.7%
CCN(Cc1ccccc1)Cc1c(O)ccc2c(=O)c(-c3ccccc3Cl)c(C(F)(F)F)oc12	-2.6%	?	18.4µM*	.
COc1ccccc1-c1cc(C(F)(F)F)nc(S(=O)(=O)CCCC(=O)Nc2cc(Br)ccc2O)n1	4.5%	-18.7%	-16.1%	8.8%
CCCCCCCCN1C(=O)[C@H](CC(=O)NCC2CCCCC2)C[C@@]2(C(=O)OC)CC(C)(C)CC=C12	-7.0%	13µM*	?	.
Oc1cc(O)c2c(c1)O[C@H](c1ccc(O)c(O)c1)[C@@H](O)C2	0.7%	-7.7%	-12.6%	-6.4%
NC(=O)NCCC1=CCCCC1	0.2%	-12.8%	-7.8%	0.9%
CN(C(=O)CSc1nc(C2CCCC2)nc2c1c(=O)n(C)c(=O)n2C)c1ccccc1	0.6%	?	?	5.4%
O=C(CN1C(=O)S/C(=C\c2ccc(O)c([N+](=O)[O-])c2)C1=O)Nc1ccc(N2CCOCC2)cc1	1.4%	-28.7%	11.5%	44.7µM*
S=C(Nc1ccccc1)Nc1ccc(Br)cn1	.	3.66µM*	6.51µM*	0.6%
COc1ccc(CCNC(=O)c2ccc3ccccc3n2)cc1	.	-27.8%	-29.1%	9.0%
CCCOc1ccc(C2C(=O)N(C3CCCCC3)CC(=O)N2CCc2ccccc2)cc1OC (centres undefined)	1.0%	?	?	7.8%
O=C(O)CCCCCNC(=O)OCC1c2ccccc2-c2ccccc21	-16.6%	11.6µM*	4.11µM*	.
CN1OC[C@@H]2CN(Cc3cc(Cl)cc(Cl)c3)[C@H](c3cccc(-c4ccc(C#N)cc4)c3)C[C@@H]21	-12.7%	?	20.6µM*	.
COc1c(Cl)cc(Cl)cc1C(=O)Nc1ccc(CN2CCCCC2)cc1	.	16.4µM*	?	-5.4%
Cc1ccc(OCCN2CCN(C(=O)CCC(=O)Nc3nnc(C(C)C)s3)CC2)cc1	0.8%	23.1µM*	?	2.9%
CCOC(=O)N1CCc2c(sc3c2c(=O)n(Cc2ccccc2)c(=O)n3Cc2c(F)cccc2Cl)C1	1.3%	18.4µM*	13µM*	3.8%

Screening results (PubChem)
